# According to the supplement of paper PMC8728848:
# The entries come from a sample that favours the strongest signals as a whole.
# How the values were obtained:
# Test in all cases: glycan array binding signal (z-score within array); higher = stronger binding
# Settings in all cases: glycan notation: IUPAC condensed, linker removed
# [1] = target: Fuc(a1-2)Gal(b1-3)GalNAc(b1-4)[Neu5Ac(a2-3)]Gal(b1-4)Glc
# Summary of the method: (§1)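 From the Consortium for Functional Glycomics database, 3228 arrays were curated, keeping only those whose protein sequence was available. Binding is given as a within-array Z-score averaged across arrays sharing a protein sequence and across linkers. Negative Z-scores can be read as non-binding.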
# [2] = target: Fuc(a1-2)Gal(b1-3)GlcNAc
# Summary of the method: as §1
# [3] = target: Fuc(a1-2)Gal(b1-3)GlcNAc(b1-3)Gal(b1-4)Glc
# Summary of the method: as §1
# [4] = target: Fuc(a1-2)Gal(b1-3)[Fuc(a1-4)]GlcNAc(b1-2)Man(a1-3)[Fuc(a1-2)Gal(b1-3)[Fuc(a1-4)]GlcNAc(b1-2)Man(a1-6)]Man(b1-4)GlcNAc(b1-4)[Fuc(a1-6)]GlcNAc(b1-4)[Fuc(a1-6)]GlcNAc
# Summary of the method: as §1
# [5] = target: Fuc(a1-2)Gal(b1-4)GlcNAc
# Summary of the method: as §1
# [6] = target: Fuc(a1-2)Gal(b1-4)GlcNAc6S
# Summary of the method: as §1
# [7] = target: Fuc(a1-2)Gal(b1-4)[Fuc(a1-3)]GlcNAc(b1-3)Gal(b1-4)[Fuc(a1-3)]GlcNAc(b1-3)Gal(b1-4)[Fuc(a1-3)]GlcNAc
# Summary of the method: as §1
# [8] = target: Fuc(a1-2)Gal6S(b1-4)Glc
# Summary of the method: as §1
# [9] = target: Fuc(a1-2)[Gal(a1-3)]Gal(b1-4)GlcNAc
# Summary of the method: as §1
# [10] = target: Fuc(a1-2)[Gal(a1-3)]Gal(b1-4)GlcNAc(b1-2)Man
# Summary of the method: as §1
# [11] = target: Fuc(a1-2)[Gal(a1-3)]Gal(b1-4)[Fuc(a1-3)]Glc
# Summary of the method: as §1
# [12] = target: Fuc(a1-2)[GalNAc(a1-3)]Gal(b1-3)GlcNAc(b1-6)GalNAc
# Summary of the method: as §1
# [13] = target: Fuc(a1-2)[GalNAc(a1-3)]Gal(b1-4)GlcNAc(b1-3)GalNAc
# Summary of the method: as §1
# [14] = target: Fuc(a1-3)[Gal3S(b1-4)]GlcNAc6S
# Summary of the method: as §1
# [15] = target: Fuc(a1-3)[GalNAc(b1-4)]GlcNAc
# Summary of the method: as §1
# [16] = target: Fuc(a1-4)GlcNAc
# Summary of the method: as §1
# [17] = target: Gal(a1-3)Gal(b1-4)Glc
# Summary of the method: as §1
# [18] = target: Gal(a1-3)Gal(b1-4)GlcNAc
# Summary of the method: as §1
# [19] = target: Gal(a1-3)Gal(b1-4)GlcNAc(b1-2)Man
# Summary of the method: as §1
# [20] = target: Gal(a1-3)Gal(b1-4)GlcNAc(b1-2)Man(a1-3)[Gal(a1-3)Gal(b1-4)GlcNAc(b1-2)Man(a1-6)]Man(b1-4)GlcNAc(b1-4)GlcNAc
# Summary of the method: as §1
# [21] = target: Gal(b1-3)GalNAc(b1-3)Gal(a1-4)Gal(b1-4)Glc
# Summary of the method: as §1
# [22] = target: Gal(b1-3)GalNAc(b1-4)Gal(b1-4)Glc
# Summary of the method: as §1
# [23] = target: Gal(b1-3)GlcNAc(b1-2)Man(a1-3)[Gal(b1-3)GlcNAc(b1-2)Man(a1-6)]Man(b1-4)GlcNAc(b1-4)GlcNAc
# Summary of the method: as §1
# [24] = target: Gal(b1-3)GlcNAc(b1-3)GalNAc
# Summary of the method: as §1
# [25] = target: Gal(b1-3)[Fuc(a1-4)]GlcNAc(b1-2)Man
# Summary of the method: as §1
# [26] = target: Gal(b1-4)GlcNAc(a1-6)Gal(b1-4)GlcNAc
# Summary of the method: as §1
# [27] = target: Gal(b1-4)GlcNAc(b1-2)Man(a1-3)Man(b1-4)GlcNAc(b1-4)GlcNAc
# Summary of the method: as §1
binder,measurement,setting,value
PX14343C-bfa-541-26-541 (Bacteroides fragilis) (protein) KAPLDEIADDSFWSDETLVKYYVNDLYSEISVDGLQLQENRSDNSVSAQRDKYRASWFKFNYDMVSASDPQDDDVWEDYYVKVRKCNRFFERIGTSTIEESEKSRLTGEVHFLRAMFYFEMVKRYGGVILLDKVLTMEDNWEIPRSSEKECYDFILEDLKKATEMLPASYGSREKGRATKGAAYALKSRVELYDKRYEDVIKSCAEVYKLGYELVDGTTPEKYRSIWWTTNKDNKEIIFDVQYKSPDVYNNMMVCNMVTYINDKYGDRGWGGLGPTQELIDAFEMADGTPATQYSQAPADQVFDINTCGIYEGREPRFYANIVFHGSQIFFNADKGAVTVDRYLMDTPDKGDGSLTGYNVWKWIDYDNYNYPYAGAGSPDFSTNWIILRYAEIYLNDAEARLETGDVEGARKAVNMIRQRVGLPDLTESDPEKLRELIRKERRIEFAFEEQRFYDVRRWKIGPETQTTLHGVRFVSPTEFKVTKTDIRTWNDRLYLTPVPHDEIVRSSVLKQNLGY,glycan array binding signal (z-score),[1],1.52
same,glycan array binding signal (z-score),[2],0.399
same,glycan array binding signal (z-score),[3],-0.05
same,glycan array binding signal (z-score),[4],0.403
same,glycan array binding signal (z-score),[5],-0.892
same,glycan array binding signal (z-score),[6],-0.542
same,glycan array binding signal (z-score),[7],-0.071
same,glycan array binding signal (z-score),[8],3.12
same,glycan array binding signal (z-score),[9],-0.674
same,glycan array binding signal (z-score),[10],-0.447
same,glycan array binding signal (z-score),[11],-0.83
same,glycan array binding signal (z-score),[12],0.051
same,glycan array binding signal (z-score),[13],0.855
same,glycan array binding signal (z-score),[14],-0.963
same,glycan array binding signal (z-score),[15],0.848
same,glycan array binding signal (z-score),[16],-0.619
same,glycan array binding signal (z-score),[17],-0.559
same,glycan array binding signal (z-score),[18],7.53
same,glycan array binding signal (z-score),[19],-1.04
same,glycan array binding signal (z-score),[20],2.85
same,glycan array binding signal (z-score),[21],-0.233
same,glycan array binding signal (z-score),[22],-0.284
same,glycan array binding signal (z-score),[23],2.98
same,glycan array binding signal (z-score),[24],0.08
same,glycan array binding signal (z-score),[25],-0.63
same,glycan array binding signal (z-score),[26],8.35
same,glycan array binding signal (z-score),[27],0.345
